Records with an inconclusive call do not appear. Activity calls are given as the source filed them. Calls come from the whole dose curve; as a rule, active = well fitted cell-killing curve with a large enough effect; inconclusive = small, poorly fitted or top-dose-only effect, or effect the other way; inactive = no such curve, though single readings can be large or run the other way.
Potency is the fitted concentration of half-maximal effect.

This experiment is described as follows: Quantitative High-Throughput drug screen in 47 multiple myeloma cell lines against the NCATS MIPE library collection: Delta47_JCRB cell viability assay (AID 1918925; note: nearly all actives have a fitted effect of over 45% in size). The conditions noted are these: Delta47 myeloma viability, CellTiter-Glo ATP, 48 h; series mostly up to 45.8 µM. From the text:
PI: Beverly A. Mock Ph.D.
Laboratory of Cancer Biology and Genetics,
Center for Cancer Research, National Cancer Institute,
National Institute of Health, Bethesda, Maryland
Drug resistance and disease progression are common in multiple myeloma (MM) patients, underscoring the need for new therapeutic combinations. […] We hypothesized that effective combinations would reduce MYC expression and enhance p16 activity. […] These preclinical data identify potentially useful drug combinations for evaluation in drug-resistant MM and reveal potential mechanisms of combined drug sensitivity.
Described herein is the primary MIPE qHTS used to cherrypick compounds. Validated compounds were then further tested for potential synergistic activiy.
[1] Peat TJ, Gaikwad SM, Dubois W, Gyabaah-Kessie N, Zhang S, Gorjifard S, Phyo Z, Andres M, Hughitt VK, Simpson RM, Miller MA, Girvin AT, Taylor A, Williams D, D'Antonio N, Zhang Y, Rajagopalan A, Flietner E, Wilson K, Zhang X, Shinn P, Klumpp-Thomas C, McKnight C, Itkin Z, Chen L, Kazandijian D, Zhang J, Michalowski AM, Simmons JK, Keats J, Thomas CJ, Mock BA. Drug combinations identified by high-throughput screening promote cell cycle transition and upregulate Smad pathways in myeloma. Cancer Lett. 2023 Aug 1;568:216284. doi: 10.1016/j.canlet.2023.216284. Epub 2023 Jun 24. PMID: 37356470; PMCID: PMC10408729.
SEQUENCE No. (e.g., 1, 2, 3, etc.); […] (e.g., Cells, Incubation, Reagent, etc.); VALUE and DESCRIPTION.
1; Cells; 5 uL; white, solid bottom 1536-well Greiner assay plate.
2; Compounds; 23 nL; Kalypsis pin tool (Wako USA) equipped with a 1536-well pin head to transfer to the assay plates.
3; Incubation; 48 hours; 37C incubation.
4; Reagent;5uL; CellTiter Glo (Promega).
5; Detector; 425V; Luminescence; Viewlux PerkinElmer.
NOTES (numbers refer to Sequence numbers above)
1. The cell-based screening methods employed in this study were like those previously published. Briefly, the corresponding myeloma cell lines were screened in 1,536-well plates with 500 cells, 5-uL per well for inhibition of cell viability (assessed by measuring ATP levels with CellTiterGlo).
2. NCATS MIPE 4.0 library of approved and investigational drugs were added using the Kalypsis pin tool. Wells treated with DMSO only for 100% viability and media only wells for 0% viability were used as controls.
3. The assay plates were covered and incubated for 48 hours in a 37C, 5% CO2 incubator with controlled humidity.
4. After 48 hours, CellTilter-GloTM luminescent substrate mix (Promega) reagent was added to the assay plate and plates we incubated for 5 min at room temperature.
5. Signal was measured as median relative luminescence units on a ViewLux (PerkinElmer) multiplate reader.
[1] Heske CM, Davis MI, Baumgart JT, Wilson K, Gormally MV, Chen L, Zhang X, Ceribelli M, Duveau DY, Guha R, Ferrer M, Arnaldez FI, Ji J, Tran HL, Zhang Y, Mendoza A, Helman LJ, Thomas CJ. Matrix Screen Identifies Synergistic Combination of PARP Inhibitors and Nicotinamide Phosphoribosyltransferase (NAMPT) Inhibitors in Ewing Sarcoma. Clin Cancer Res. 2017 Dec 1;23(23):7301-7311. doi: 10.1158/1078-0432.CCR-17-1121. Epub 2017 Sep 12. PMID: 28899971; PMCID: PMC6636827.
With `COc1cc2nc(-c3ccc(N4CCN(C)CC4)cc3)nc(NCCN3CCOCC3)c2cc1OC`, the Potency is 0.148 µM (active).

Turning to `CCC(=O)O[C@]1(C(=O)CO)CC[C@H]2[C@@H]3CCC4=CC(=O)CC[C@]4(C)[C@@H]3CC[C@@]21C`, the Potency entry was “inactive”.

`Cc1ccc(Nc2cc(-c3cccc(N4C(=O)c5ccccc5C4=O)c3)ncn2)cc1NS(C)(=O)=O`: the Potency is 14.8 µM (active).

`CCOC1OC(=O)C[C@H]1NC(=O)[C@@H]1CCCN1C(=O)[C@@H](NC(=O)c1ccc(N)c(Cl)c1)C(C)(C)C` (stereo not given in full): the Potency entry was “inactive”.

Take `O=c1cc(-c2cccc3c2Sc2ccccc2S3)oc(N2CCOCC2)c1`: the Potency was 5.26 µM (active).

For the compound `CC(=O)Nc1ccc([C@H](C)C(=O)Nc2ncc(C(C)C)s2)cc1`, the Potency was 1.48 µM (active).

`O=C1C(Cl)=C(NCCN2CCOCC2)C(=O)c2ncccc21`: the Potency was 7.43 µM (active).

As to `O=C(O)CCC1CCC(c2cc(F)ccc2F)(S(=O)(=O)c2ccc(Cl)cc2)CC1` (stereo not given), the Potency was 5.9 µM (active).

Turning to `NC(=O)c1cnc(-c2ccc(C3(N)CCC3)cc2)c(-c2ccccc2)c1`, the Potency is 6.62 µM (active).

Turning to `COc1ccc2cc(-c3nc(-c4ccc(S(C)=O)cc4)[nH]c3-c3ccncc3)ccc2c1` (stereo not given), the Potency was 16.6 µM (active).

As for `C=C1C(=O)OC2C=C(C)CCC=C(C)CCC12` (stereo not given), the Potency is 18.7 µM (active).

For `O=C(Nc1ccccc1-c1cn2c(CN3CCNCC3)csc2n1)c1cnc2ccccc2n1`, the Potency was 4.69 µM (active).

With `CC[C@@H]1C=C(C)C[C@H](C)C[C@H](OC)[C@H]2O[C@@](O)(C(=O)C(=O)N3CCCC[C@@H]3C(=O)O[C@H](C(C)=C[C@@H]3CC[C@H](Cl)[C@H](OC)C3)[C@H](C)[C@@H](O)CC1=O)[C@H](C)C[C@H]2OC`, the Potency was 16.6 µM (active).

Regarding `Clc1ccc(C(c2ccc(Cl)cc2)n2cc[n+](CC(OCc3ccc(Cl)cc3Cl)c3ccc(Cl)cc3Cl)c2)cc1` (stereo not given), the Potency was 8.33 µM (active).

For the compound `CC(=O)Oc1cc2c(s1)CCN(C(C(=O)C1CC1)c1ccccc1F)C2` (stereo not given), the Potency is 3.32 µM (active).

Regarding `O=c1cc(N2CCOCC2)oc2c(-c3cccc4c3sc3ccccc34)cccc12`, the Potency was 3.32 µM (active).

On to `CNC(=O)c1ccccc1Sc1ccc2c(C=Cc3ccccn3)n[nH]c2c1`, for which the Potency was 3.72 µM (active).

With `CC(C)(C)C(=O)Oc1ccc2c(c1)nc(NC(=O)c1cccc([N+](=O)[O-])c1)n2CCCO`, the Potency entry is “inactive”.

For `CCOC(=O)C1=C(N)Oc2ccc(Br)cc2C1C(C#N)C(=O)OCC` (stereo not given), the Potency was 14.8 µM (active).

Regarding `C[N+]1(C)[C@@H]2CC(OC(=O)[C@H](CO)c3ccccc3)C[C@H]1[C@H]1O[C@@H]12` (stereo not given in full), the Potency result is “inactive”.

With `COCCOc1nc(-c2ccc(Cl)c(Cl)c2)n(-c2ccc(NC(=O)CCl)cc2)n1`, the Potency was 9.35 µM (active).

For the compound `NC(=O)c1ccc2nc(-c3ccc(Oc4ccc(Cl)cc4)cc3)[nH]c2c1`, the Potency is 0.0264 µM (active).

Consider `COc1cc(NC(=O)c2ccc(-c3ccc(Cl)cc3)o2)cc(OC)c1`, for which the Potency was 2.35 µM (active).

Turning to `C[C@]12CC[C@@H]3c4ccc(O)cc4CC[C@H]3[C@H]1C[C@@H](O)[C@H]2O`, the Potency was 2.64 µM (active).

On to `CC(C)C(C)C=CC(C)C1CCC2C3=CC=C4CC(O)CCC4(C)C3CCC21C` (stereo not given), for which the Potency result is “inactive”.

Take `Cc1cc(OCCCc2c(C(=O)O)n(Cc3cccnc3)c3c(-c4c(COc5ccc(N6CCN([S+](C)(=O)[O-])CC6)cc5)nn(C)c4C)cccc23)cc(C)c1Cl`: the Potency is 18.7 µM (active).

For `NC(=O)c1cccc(-c2cc(Nc3ccc(OC(F)(F)F)cc3)ncn2)c1`, the Potency is 18.7 µM (active).

For `O=C(O)c1ccc(-c2cc3cccnc3c(-c3ccc4nonc4c3)n2)cc1`, the Potency was 23.5 µM (active).

Consider `CCC(=O)NC[C@H](Cc1ccc(OCCc2nc(-c3ccccc3)oc2C)cc1)NC(C)=CC(=O)c1ccc(C(F)(F)F)cc1`, for which the Potency result was “inactive”.

For `CS(=O)c1ccc(-c2nc(-c3ccc(F)cc3)c(-c3ccncc3)[nH]2)cc1` (stereo not given), the Potency was 13.6 µM (active).

For the compound `Nc1ncnc2c1nc(Cl)n2[C@@H]1O[C@H](CO)[C@@H](O)[C@@H]1O`, the Potency was 23.5 µM (active).

For the compound `CC(C)(C(=O)NCC(F)(F)C(F)(F)F)C(=O)N[C@@H]1C(=O)Nc2ccccc2-c2ccccc21`, the Potency is 20.9 µM (active).

For the compound `COc1cc2ncnc(-n3nc(-c4ccccn4)nc3N)c2cc1OC`, the Potency was 1.48 µM (active).

`CC(C)n1cnc2c(NCCCCCCNC(=O)OC(C)(C)C)nc(NCCO)nc21`: the Potency is 14.8 µM (active).

Turning to `O=C1c2ccccc2-[n+]2ccc3c([nH]c4ccccc43)c21`, the Potency was 1.32 µM (active).

Turning to `COc1cccc(-c2cc(=O)c3ccccc3o2)c1N`, the Potency is 2.64 µM (active).

For the compound `COc1cc(Nc2ncc(F)c(Nc3ccc4c(n3)NC(=O)C(C)(C)O4)n2)cc(OC)c1OC`, the Potency was 1.18 µM (active).

Regarding `O=C1c2c(O)cc(O)cc2O[C@H](c2cc(O)c(O)c(O)c2)[C@H]1O`, the Potency result was “inactive”.

For the compound `C=C1C(=O)[C@@]23C(CC[C@@H]1[C@H]2O)[C@@]12CO[C@]3(O)[C@@H](O)[C@@H]1C(C)(C)CC[C@@H]2O` (stereo not given in full), the Potency is 3.72 µM (active).

In the case of `Nc1ncnc2c1ncn2[C@@H]1O[C@@H](CO)[C@H](O)[C@H]1O`, the Potency entry is “inactive”.

These data come from PubChem BioAssay (NCATS).
